Pol iota inh: blocks human DNA polymerase iota activity; Q9UNA4; Pol iota fluorescent replication assay, 10 min; Potency, µM (series often up to 115 µM), without a hit: at the highest dose activity, negative = inhibition, usual class: inhibitors; 390,000 compounds, 1% hits
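Pol iota at 10 nM preincubated 15 min with compounds at room temperature; reaction started with fluorescent substrate, 50 nM final. Fluorescence read kinetically at 0 and 10 min; buffer-only wells as negative control.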
Pol kappa inh-1: inhibitors of human DNA polymerase kappa | Q9UBT6 | purified Pol kappa, fluorescent DNA synthesis assay, 10 min | Potency, µM (doses to about 107 µM), for the others: at the top dose activity, negative = inhibition, most hits filed as inhibitors | 400,000 compounds, 0.53% hits | AID 588579; further: on the % scale 0 is the no-effect control and ±100 the full control effect
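10 nM Pol kappa was preincubated with compounds for 15 min at room temperature. Reaction started with 50 nM (final) substrate. Fluorescence read kinetically at 0 and 10 min.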
WRN inhibitor: WRN helicase (human) inhibition. WRN helicase unwinding, fluorescent forked duplex, kinetic. Potency, µM (top dose mostly 114 µM), for inactives: at the top dose activity change, negative = inhibition, actives largely listed as inhibitors. 360,000 compounds, 0.46% hits. Q14191; further: on the % scale 0 is the no-effect control and ±100 the full control effect; nearly all actives have a fitted effect of over 55% in size
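Fluorescence dequenching readout, ex 525 nm/em 598 nm, kinetic mode: forked duplex DNA (100 nM final) with adjacent fluorophore and quencher unwound by WRN (20 nM final) with 2 mM ATP. Compound preincubation 15 min, room temperature.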
FEN1 inh: blocks human flap endonuclease 1; Recombinant FEN1 flap cleavage, fluorescence, 15 min; 390,000 compounds, 0.35% hits; Potency, µM (top dose mostly 114 µM), for the others: top-dose activity change, negative = inhibition, actives largely listed as inhibitors; P39748; further: on the % scale 0 is the no-effect control and ±100 the full control effect; nearly all actives have a fitted effect of over 65% in size
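Recombinant FEN1 (10 nM) was preincubated with pin-transferred compounds for 15 min at room temperature, then flap DNA substrate (50 nM final) was added. Plates were read at 0 and 15 min, and normalized concentration–response data were fitted to a four-parameter Hill equation.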
Pol beta inh: blocks human DNA polymerase beta activity | P06746 | AID 485314 | 340,000 compounds, 1.3% hits | Potency, µM (highest dose often 114 µM), for inactives: top-dose activity change, negative = inhibition, actives largely listed as inhibitors | Pol beta primer extension/strand displacement, fluorescence kinetic; further: on the % scale 0 is the no-effect control and ±100 the full control effect
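Pol beta (10 nM) was preincubated with compound for 15 min at room temperature. The reaction was then started with 50 nM substrate and read immediately and after a further 10 min at room temperature.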
Pol eta inh-1: inhibitors of human DNA polymerase eta | Q9Y253 | recombinant Pol eta, fluorescent DNA replication assay | Potency, µM (doses to about 114 µM), inactives show top-dose activity change, negative = inhibition, actives largely listed as inhibitors | 390,000 compounds, 1.2% hits | AID 588591; further: on the % scale 0 is the no-effect control and ±100 the full control effect
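Pol eta (10 nM) was preincubated with compounds for 15 min at room temperature, after which fluorescent replication substrate (50 nM final) was added to start the reaction. Fluorescence was read kinetically at 0 and 10 min.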
Pol kappa inh-2: Pol kappa (human) inhibition, cherry-pick confirmation | shares compounds with Pol eta inh-1 | purified Pol-kappa, fluorescent strand-displacement substrate | 920 compounds, 76% hits | Potency, µM, most hits filed as inhibitors
Pol eta inh-2: confirmation of human DNA polymerase eta inhibitors. Potency, µM, most hits filed as inhibitors. 2,600 compounds, 64% hits. shares compounds with Pol eta inh-1. Pol eta primer extension, TAMRA/BHQ fluorescence, 10 min. AID 720502
* marks the source's active call; other numbers are inactive results; ? = inconclusive; . = no result given; [ ] = another dose, or the depositor's remark. Compounds with a hit are over-represented: about 2.4% of the library has one in this group of screens. The call rests on the fitted dose curve; in most records, active means well fitted curve in the direction sought with a large enough effect; inconclusive means small, poorly fitted or top-dose-only effect, or another doubt; inactive means no such curve, though single readings can be large; an effect the other way counts as inactive or inconclusive. Potency means the concentration at half of the fitted maximal effect.

SMILES | Pol iota inh | Pol kappa inh-1 | WRN inhibitor | FEN1 inh | Pol beta inh | Pol eta inh-1 | Pol eta inh-2 | others
O=C(O)c1cccc(-c2ccc(/C=N/NC(=O)C3COc4ccccc4O3)o2)c1 (stereo not drawn) | ? | ? | ? | -8.5% | 20µM* | 28.2µM* | 60.1*
CSc1ccccc1NC(=O)COC(=O)/C=C/c1ccco1 | ? | 0.0% | ? | 4.5% | . | ? | .
CC(C)(C)OC(=O)N1CCC(c2c(C(=O)NCc3ccco3)cnn2-c2ccccc2Cl)CC1 | -5.6% | 0.2% | . | 9.4% | -1.2% | 8.1% | .
O=C(CCl)N1N=C(c2ccco2)CC1c1ccco1 (stereo not drawn) | 3.16µM* | 22.4µM* | 56.2µM* | ? | 25.1µM* | 10µM* | 60.1*
COc1cc(/C=C2/C(=O)NN(c3ccc(C)c(Cl)c3)C2=O)cc([N+](=O)[O-])c1O | 8.2% | 4.2% | ? | ? | 35.5µM* | 28.2µM* | 84.9*
Cc1cccc(NC(=O)c2sc3nc(-c4cc5ccc(O)cc5oc4=O)[nH]c(=O)c3c2C)c1 | 41.4% | -3.2% | . | -8.5% | ? | ? | ?
O=C(Nc1cccc(Cl)c1)c1c(NC(=O)C(F)(F)F)sc2c1CCCC2 | ? | -32.3% | . | ? | ? | 25.1µM* | ?
NC(N)=Nc1ccc(/C=C2\C=Cc3ccccc32)cc1 | 5.9% | -10.3% | . | ? | . | . | .
COc1ccccc1NC(=O)C(C)OC(=O)C1CC(=O)N(c2ccc3c(c2)OCCO3)C1 (stereo not drawn) | 39.1% | -1.3% | -8.5% | 0.5% | 36.2% | -4.6% | .
COc1ccc(N2CCc3c(C)nc4c(OC)cc(OC)cc4c32)c(OC)c1 | 15.4% | -5.0% | 0.1% | -7.6% | 14.1% | -7.2% | .
C[C@@H](C(=O)Nc1nc(-c2ccccn2)cs1)N1C(=O)C2CCCCC2C1=O (stereo partly drawn) | 7.08µM* | -14.9% | ? | 17.9% | 12.6µM* | 12.6µM* | ?
Cc1cccc(NC(=O)c2c(NC(=O)C(F)(F)F)sc3c2CCCCC3)c1 | ? | -21.4% | . | ? | ? | 44.7µM* | . | Pol kappa inh-2=67*
CC(=O)c1ccc(S(=O)(=O)Nc2ccc(-c3ccc4nnc(C)n4n3)cc2)cc1 | -85.9% | ? | -9.7%[11.6 µM] | 0.9% | 28.2µM* | 20µM* | ?
CN(C)C(=O)C12CCC(C)(c3nc4ccccc4nc31)C2(C)C (stereo not drawn) | 12.9% | -19.0% | -8.7% | -4.0% | 11.6% | -5.4% | .
COc1ccccc1CNC(=O)COC(=O)c1cnccn1 | ? | 2.6% | -9.4% | 44.3% | 67.5% | -8.8% | .
O=C(O)c1cc(-c2ccc(/C=N/NC(=S)Nc3ccccc3)o2)ccc1Cl | 35.5µM* | 79.4µM* | ? | -19.0% | 28.2µM* | 20µM* | ? | Pol kappa inh-2=75.2*
COc1ccc(Br)cc1/C=C/C(=O)NC(=S)Nc1ccc(Cl)c(C(=O)O)c1 | 17.3% | 2.1% | -4.8%[11.6 µM] | ? | 12.5% | 25.1µM* | . | Pol kappa inh-2=?
O=C(O)/C(=C\c1cccc(F)c1)c1ccc(S(=O)(=O)N2CCCC2)s1 | -21.3% | -6.0% | -5.4% | 0.4% | . | ? | .
CN(C)CCN(Cc1ccco1)C(=O)c1cc2c(s1)-c1ccccc1OC2 | 16.6% | -6.5% | . | 2.2% | 2.3% | -18.1% | .
O=C(O)c1ccc(CNc2ccccc2C(=O)O)cc1 | ? | ? | -20.4%[57.1 µM] | -4.1% | 11.2µM* | ? | ?
Cc1ccccc1-c1noc(-c2ccc(N3CCCC3)c([N+](=O)[O-])c2)n1 | 18.9% | -13.5% | . | -4.5% | -24.7% | -17.0% | .
COc1ccc(-c2nc3sc(CCNC(=O)c4cc(Cl)ccc4OC)c(C)n3n2)cc1 | ? | -3.0%[60.1 µM] | . | -17.9% | 23.2% | -24.4% | .
CSc1ccc(C2C(C#N)=C(N)Oc3c2ccc(=O)c2c(C)oc(C)c32)cc1 (stereo not drawn) | ? | 50.1µM* | ? | ? | ? | 11.2µM* | ?
CC(C)NC[C@H]1CCc2cc(CO)c([N+](=O)[O-])cc2N1 | . | 0.4%[19.4 µM] | . | . | . | . | .

Source: PubChem BioAssay
